Results reported in PubChem BioAssay AID1035475 (Broad Institute, 2014).
Potency and affinity values are given separately. Results filed as inconclusive are left out. Values without a mark were called inactive.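 Rule for the calls: active = fluorescent signal drops by 40% or more, counted as a hit; inconclusive = no clear call, values can overlap the other calls; inactive = the rest, including any activity in the opposite direction.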

assay: inhibitors of fibronectin matrix deposition, dose response, AH1F cells, Alexa488-FN fluorescence, cherry-picks (AID 1035475); conditions: AH1F fibroblasts, overnight; series mostly up to 35 µM; activity change, negative = inhibition: at the top concentration;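 note: AH1F fibroblasts incorporating labeled fibronectin into their extracellular matrix; 0% = neutral control wells and -100% = wells without labeled fibronectin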

Row | SMILES | activity change, negative = inhibition
1 | Cc1cc(C)n2ncc(C(=O)NCc3ccc(Cl)cc3)c2n1 | -4.49%
2 | Cc1ccc(Nc2nnc(SCc3ccccc3)s2)cc1 | -41%
3 | COC(=O)C[C@@H]1CC[C@@H]2[C@@H](COc3ccc(NC(=O)Cc4cccs4)cc3C(=O)N2C)O1 | 1.6%
4 | N#C[C@@H]1[C@@H](c2ccccc2C2=CCCCC2)[C@@H](CO)N1S(=O)(=O)c1ccccc1 | 35.2% [at 30 µM]
5 | CC1CN(C(=O)c2cc3c(=O)n4ccccc4nc3n2C)CC(C)O1 (stereo not given) | -7.05%
6 | C[C@H](O)C#Cc1ccc2c(c1)O[C@@H](CN(C)C)[C@H](C)CN([C@H](C)CO)S2(=O)=O | 26.9%
7 | CSc1ccccc1C(=O)C1CCCN(C(=O)CCc2cccnc2)C1 (stereo not given) | 0.764%
8 | O=C(c1cccnc1)N1C[C@@H]2[C@H](c3ccccc31)[C@@H](CO)N2CC1CCCC1 | 36%
9 | CO[C@@H]1CN(C)C(=O)c2ccc(NC(=O)c3ccc(-c4ccccc4)cc3)cc2OC[C@H](C)NC[C@@H]1C | 5.74%
10 | CN1c2ccc(-c3ccccc3)cc2[C@@H]2[C@@H](CCN2C(=O)CN2CCOCC2)[C@@H]1CO | 24.1% [at 30 µM]
11 | O=C(CC1Nc2ccccc2NC1=O)Nc1ccc2c(c1)OCO2 (stereo not given) | 5.64%
12 | COc1cccc(CNC(=O)CCc2nnc3ccc(NCCCN4CCCC4=O)nn23)c1 | -9.03%
13 | N#C[C@H]1[C@@H](c2ccccc2C2=CCCCC2)[C@H](CO)N1S(=O)(=O)c1ccccc1 | 34.4% [at 30 µM]
14 | C[C@H](CO)N1C[C@H](C)[C@H](CN(C)Cc2ccc(-c3ccccc3)cc2)Oc2ccc(NC(=O)C3CCCCC3)cc2C1=O | 32.1% [at 30 µM]
15 | CC(C)Cc1nnc(NC(=O)CSc2nc(N)cc(=O)[nH]2)s1 | 5.29%
16 | O=C(Nc1ccccc1F)N1C[C@@H]2[C@H](c3ccccc31)[C@H](CO)N2C(=O)C1CCOCC1 | 33.8%
17 | COCC(=O)Nc1ccc2c(c1)C(=O)N(C)[C@H]1CC[C@H](CC(=O)NCc3ccccc3Cl)O[C@H]1CO2 | 12.8%
18 | CO[C@@H]1CN(C)C(=O)c2cc(NC(=O)Nc3ccc(Cl)c(Cl)c3)ccc2OC[C@@H](C)NC[C@@H]1C | 28.6%

Row | SMILES | activity change, negative = inhibition
19 | Cc1cccc(NC(=O)c2ccc(S(=O)(=O)N3CCCCC3)cc2)n1 | -12.8%
20 | Nc1c(C(=O)NCc2ccco2)nnn1Cc1ccccc1 | 1.31%
21 | O=S(=O)(c1ccccc1F)N1CC[C@H]2[C@H](CO)Nc3ccc(-c4cccc(F)c4)cc3[C@H]21 | 11.5%
22 | O=C(OCC(O)C(O)COC(=O)c1ccccc1)c1ccccc1 (stereo not given) | -11.1%
23 | C[C@H](CO)N1C[C@H](C)[C@@H](CN(C)C(=O)c2cccc(F)c2)Oc2ncc(-c3ccccc3)cc2C1=O | 20.2%
24 | C[C@H](CO)N1C[C@H](C)[C@H](CN(C)C)Oc2cc(C#C[C@@H](C)O)ccc2S1(=O)=O | 27.1%
25 | O=C(c1cccnc1)N1C[C@H]2[C@@H](c3ccccc31)[C@H](CO)N2CC1CCCC1 | 40.5%
26 | COc1cccc(-c2ccc3c(c2)[C@H]2[C@H](CCN2S(=O)(=O)c2cccc(OC)c2)[C@H](CO)N3)c1 | 3.66%
27 | C[C@@H](O)C#Cc1ccc2c(c1)O[C@@H](CN(C)C)[C@@H](C)CN([C@@H](C)CO)S2(=O)=O | 21.2%
28 | CC1(C)Cc2c(C#N)c(SCC(=O)c3ccccc3)nc(N3CCOCC3)c2CS1 | -29.1%
29 | COc1cccc(-c2ccc3c(c2)[C@H]2[C@H](CCN2S(=O)(=O)c2cccc(OC)c2)[C@@H](CO)N3)c1 | -7.81%
30 | CO[C@H]1CN(C)C(=O)c2cc(NC(=O)Nc3ccc(Cl)c(Cl)c3)ccc2OC[C@@H](C)NC[C@@H]1C | 13.7%
31 | CO[C@H]1CN(C)C(=O)c2ccc(NC(=O)c3ccc(-c4ccccc4)cc3)cc2OC[C@@H](C)NC[C@H]1C | 12.2%
32 | COc1cccc(-c2ccc3c(c2)[C@@H]2[C@@H](CCN2S(=O)(=O)c2cccc(OC)c2)[C@@H](CO)N3)c1 | -14.6%
33 | C[C@H](O)C#Cc1ccc2c(c1)O[C@H](CN(C)C)[C@@H](C)CN([C@H](C)CO)S2(=O)=O | 38.2%
34 | C[C@@H]1CN([C@H](C)CO)C(=O)c2cc(-c3ccccc3)cnc2O[C@@H]1CN(C)C(=O)c1cccc(F)c1 | 46%
35 | CO[C@H]1CN(C)C(=O)c2ccc(NC(=O)c3ccc(-c4ccccc4)cc3)cc2OC[C@H](C)NC[C@H]1C | 21.2%
